TDP1 block: TDP1 (human) enzyme inhibition | Q9NUW8 | recombinant TDP1, AlphaScreen DNA substrate cleavage | Potency, µM (titrated, usually from 130 µM), for the others: top-dose activity change, negative = inhibition, most hits filed as inhibitors | hit rate 0.28% among 350,000; also: potency is read from the fitted curve at half-maximal effect; nearly all actives have a fitted effect of over 40% in size
Target sequence (Q9NUW8 whole entry, looked up): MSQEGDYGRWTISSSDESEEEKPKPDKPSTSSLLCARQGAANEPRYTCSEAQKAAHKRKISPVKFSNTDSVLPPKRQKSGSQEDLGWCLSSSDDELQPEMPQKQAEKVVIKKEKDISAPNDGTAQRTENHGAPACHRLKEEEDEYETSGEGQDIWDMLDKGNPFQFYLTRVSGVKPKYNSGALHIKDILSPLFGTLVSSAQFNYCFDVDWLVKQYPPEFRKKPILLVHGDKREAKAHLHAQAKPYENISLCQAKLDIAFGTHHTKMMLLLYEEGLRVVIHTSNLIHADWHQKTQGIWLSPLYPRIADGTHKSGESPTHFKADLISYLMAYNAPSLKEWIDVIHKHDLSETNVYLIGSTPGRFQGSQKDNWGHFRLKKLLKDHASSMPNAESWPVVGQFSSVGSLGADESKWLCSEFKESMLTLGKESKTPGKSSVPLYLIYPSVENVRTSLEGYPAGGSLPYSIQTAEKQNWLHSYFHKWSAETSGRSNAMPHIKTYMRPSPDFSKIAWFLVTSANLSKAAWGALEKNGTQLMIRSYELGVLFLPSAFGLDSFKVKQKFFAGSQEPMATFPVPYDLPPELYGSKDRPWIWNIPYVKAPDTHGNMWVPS
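Recombinant E. coli-expressed Tdp1 (1 nM) preincubated with compound 15 min at RT, then 5'-biotin/3'-phosphotyrosine-FITC DNA substrate (15 nM) added for 5 min. AlphaScreen beads (10 ug/ml) added, 10 min RT; tyrosine-FITC cleavage read as signal loss.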
IL1B secr inh: blocks inflammasome-driven IL-1 beta release; THP-1 LPS/ATP IL-1B secretion, AlphaLISA, 16 h; stronger effect = lower value; activity change, % at 57.5 µM; hit rate 4.7% among 360,000; AID 743279; in the data active = activity change below about -50%; inconclusive = mostly about -30% to -49%
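THP-1 cells pretreated 1 hr with compounds (up to 57.5 uM final), then stimulated with LPS (250 ng/mL final) plus ATP (1.25 mM final); secreted IL-1B measured by AlphaLISA after 16 hr, decreased signal indicating inhibition.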
CtBP-E1A blk: CtBP/E1A binding inhibition; AlphaScreen GST-E1A/His-CtBP binding, 1536-well; stronger effect = lower value; activity change, % (test concentration not listed); hit rate 0.49% among 340,000; in the data active = activity change below about -65%; inconclusive = mostly about -30% to -63%
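Steps: dispense buffer (Tris pH 8.0, NaCl 300 mM, TCEP 1 mM, BSA, Tween 20); add 5X protein mix (GST-E1A, His-CtBP, 125 nM each); pin 23 nL compound; 2 h at 37 °C, dark; add 5X beads (50 ug/mL); 1 h; read.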
DT40 TDP1 no CPT: qHTS for Inhibitors of human tyrosyl-DNA phosphodiesterase 1 (TDP1): qHTS in cells in absence of CPT; Potency, µM (highest dose often 46.2 µM), inactives show at the highest dose activity change, negative = growth inhibition, most hits filed as inhibitors; AID 686978, 2013; hit rate 15% among 420,000; DT40 Tdp1-/- hTDP1 cells, no CPT, ATP luminescence, 48 h; also: potency is read from the fitted curve at half-maximal effect; nearly all actives have a fitted effect of over 55% in size
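Chicken DT40 Tdp1-/- cells complemented with human TDP1, screened without camptothecin (DMSO vehicle only), 400 cells/well. Compounds pin-transferred, cells incubated at 37 °C for at least 48 hr. Growth read as ATP-dependent luminescence (CellTiter-Glo, 30 min at RT).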
Six1-Eya2 blk: blocks human Six1 binding to Eya2; AlphaScreen GST-Six1/His-Eya2 binding, biochemical; stronger effect = lower value; activity change, % (concentration not given with the values); hit rate 0.56% among 360,000; Q15475+O00167; in the data active = activity change below about -65%; inconclusive = mostly about -30% to -63%
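AlphaScreen luminescence read after one hour at 37 °C in darkness. Pin-transferred compounds met GST-Six1 and His-Eya2 protein (5X stock 250 nM/500 nM) plus glutathione donor and Ni-chelate acceptor beads (5X, 50 ug/mL).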
DT40 TDP1 CPT: growth inhibition of DT40 Tdp1-/-;hTDP1 cells with camptothecin (screen for TDP1 inhibitors); chicken DT40 Tdp1-/-;hTDP1 cells + 20 nM CPT, ATP luminescence, 48 h; Potency, µM (top dose mostly 46.2 µM), without a hit: top-dose activity change, negative = growth inhibition, most hits filed as inhibitors; hit rate 12% among 420,000; also: potency is read from the fitted curve at half-maximal effect; nearly all actives have a fitted effect of over 55% in size
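Chicken DT40 Tdp1-/- cells stably complemented with human TDP1 were seeded at 400 cells/well in medium containing 20 nM camptothecin, exposed to pin-transferred compounds, and grown at 37 °C for at least 48 hr. Viability was read as ATP luminescence.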
* = called active by the depositor; ? = inconclusive; · = no result shown. In the library only some 18% were active in any assay of this set; here they are far more common. Unless noted, calls follow the shape of the dose curve; as a rule, active = well fitted curve in the direction sought with a large enough effect; inconclusive = small, poorly fitted or top-dose-only effect, or another doubt; inactive = no such curve, though single readings can be large; an effect the other way counts as inactive or inconclusive. % is scaled to controls: 0 for no effect and ±100 for the full control effect.

SMILES	TDP1 block	IL1B secr inh	CtBP-E1A blk	DT40 TDP1 no CPT	Six1-Eya2 blk	DT40 TDP1 CPT
CCOc1ccc(CN2CCN(CC3CC3)CC2CCO)cc1 (configuration not stated)	·	8	·	?	-1	-5%
COc1cccc(N2C(=O)C(CC(=O)Nc3ccc(F)cc3)N(CCC3=CCCCC3)C2=O)c1 (configuration not stated)	1%	·	·	16µM*	·	?
Cc1cc(C(=O)N(C)CC(=O)Nc2ccc(Cl)c(C(F)(F)F)c2)no1	·	-10	-22	16µM*	4	-26%
NC(=O)c1c(N)sc(=S)n1CC1CCCO1 (configuration not stated)	-4%	12	-1	-2%	0	-1%
CSc1ncc(C(=O)NCc2cccc(F)c2)c(-c2ccccc2)n1	-1%	·	·	?	·	-29%
Cc1ccsc1C(=O)Nc1cc(C(C)(C)C)nn1-c1ccccc1	-1%	-6	10	?	3	?
O=C(CN1CCC(Cc2ccccc2)CC1)NC(=O)NC1CCCCC1	-5%	-21	7	?	-4	?
CCOC(=O)/C=C/S(=O)(=O)c1ccc(NC(C)=O)cc1	2%	-95*	-6	2.1µM*	3	1.3µM*
CC(C)(C)C1(O)CCN2CC3c4ccccc4CCc4cccc(c43)C2C1 (configuration not stated)	·	·	·	24µM*	·	17µM*
Cc1ccccc1OCCSc1nc2ccc(NC(=O)c3cccs3)cc2s1	-7%	·	·	18µM*	·	23µM*
O=C(CS(=O)(=O)c1ccccc1)Nc1nc(-c2ccc(F)cc2)cs1	6%	-22	8	?	0	?
O=C(Cn1cc([N+](=O)[O-])cn1)Nc1ccccn1	0%	-3	-8	-7%	-13	-11%
O=C(Nc1ccc(Oc2cccnc2)nc1)c1ccc(C(F)(F)F)cc1	7%	?	1	15µM*	-4	?
C[C@H](CO)N1C[C@H](C)[C@@H](CN(C)C(=O)Nc2ccc(F)cc2)OCc2cnnn2CCCC1=O	·	15	10	4%	7	13%
Cc1ccc(C)c(N2CCN(c3nc4ccccc4c(=O)n3-c3ccccc3)CC2)c1	2%	·	·	9.2µM*	·	10µM*
CCOc1ccccc1CNC(=O)CCCn1c(=O)c2cccn2c2ccc(F)cc21	3%	·	·	12µM*	·	?
COc1cc(C(=O)NCCOc2ccc(C)c(C)c2)cc(OC)c1OC	·	-5	-3	-11%	2	-19%
CC(=O)c1c(N)[nH]c(-c2ccccc2)nc1=S	2%	13	-24	6.5µM*	-15	6.5µM*
Cc1cc(NC(=O)c2ccc(NC(=O)C3CCCO3)cc2)ccc1Br (configuration not stated)	0%	59	·	23µM*	0	?
Fc1cccc(/C=N/Nc2cc(N3CCOCC3)ncn2)c1	·	-53*	8	-10%	7	-4%
CSc1ccc(S(=O)(=O)Nc2ccccc2C(=O)N2CCOCC2)cc1	2%	17	-28	6%	4	1%
COc1cccc(C2(c3cccc(OC)c3)CC2C(=O)Nc2cccc3ccccc23)c1 (configuration not stated)	1%	16	11	26µM*	2	?
Cc1ccn2cc(C(=O)NCc3ccco3)nc2c1	6%	-5	5	6%	3	2%
Cc1oc2ncn(C)c(=O)c2c1C(=O)N1CCN(c2ccccc2F)CC1	9%	·	·	-4%	·	28%
COC(=O)Cn1c(CN2CCOCC2)nc2c1c(=O)[nH]c(=O)n2C	6%	-10	-2	-1%	4	-8%
SMILES	TDP1 block	IL1B secr inh	CtBP-E1A blk	DT40 TDP1 no CPT	Six1-Eya2 blk	DT40 TDP1 CPT
COc1ccc(NC(=O)c2ccc(NC(=O)CCS(=O)(=O)c3cccs3)cc2)cc1OC	-1%	·	·	?	·	-26%
COCCn1cc(C(=O)N2CCC(C)CC2)c2c3ccccc3n(C)c2c1=O	6%	-1	-13	8%	-13	-7%
Cc1ccc(S(=O)(=O)N2CCCCC2)cc1NC(=O)CSc1nccn1C	6%	0	0	-13%	2	19%
COc1ccc(C(=O)Nc2ccc(Cl)cc2C(=O)NCCN2CCOCC2)cc1	0%	-56*	4	-29%	-1	-23%
Cc1ccccc1Nc1scc(-c2ccc(Cl)cc2)[n+]1-c1ccccc1C	5%	-15	-23	23µM*	?	18µM*
CC(C)C(NC(=O)c1ccco1)C(=O)OCc1cc([N+](=O)[O-])cc2c1OCOC2 (configuration not stated)	0%	28	-2	?	0	?
CC1(C)C(C=C(Cl)Cl)C1C(=O)N1CCN(Cc2ccccc2)CC1 (configuration not stated)	0%	-51*	3	?	13	-3%
O=C1Nc2ccccc2/C1=C/c1ccccc1Cl	·	-12	2	?	-3	6%
COc1ccccc1N1CCN(C(=O)C2CCCN(S(=O)(=O)c3ccc4c(c3)CCCN4C(C)=O)C2)CC1 (configuration not stated)	9%	13	-6	8.2µM*	-5	8.2µM*
COc1ccc(-c2noc(-c3ccc(NCc4ccco4)c([N+](=O)[O-])c3)n2)cc1OC	6%	·	·	9.2µM*	·	13µM*
C=CC[C@@H](CC(=O)N(CCO)Cc1ccccc1)C(=O)N[C@H](COC(=O)[C@@H](CC=C)Cc1ccc(F)cc1)c1ccccc1	1%	?	-2	13µM*	-4	15µM*
Nc1ncnc2c1ncn2COC(CO)CO	0%	·	·	0.71µM*	·	0.32µM*
CCc1cnc2c(c1SC(C(C)=O)C(=O)N(C)C)c(=O)n(C)c(=O)n2C (configuration not stated)	-5%	·	·	?	·	23µM*
COc1ccc(S(=O)(=O)N2CCCN(S(=O)(=O)c3ccc(OC)cc3C)CC2)c(C)c1	3%	-21	9	?	-4	23µM*

Screening data as filed in PubChem BioAssay.
